Data on 52 compounds can be found in PubChem BioAssay AID588342 (National Center for Advancing Translational Sciences (NCATS), 2011).

In all, about 360,000 compounds went through this assay and about 25,000 (6.9%) were called active. Inconclusive results (about 9%) are left out. Only a selection was taken, and actives are over-represented in it overall. Unmarked numbers belong to inactive results. Calls follow the shape of the dose curve; as a rule, active = well fitted inhibition curve with a large enough effect; inconclusive = small, poorly fitted or top-dose-only effect; inactive = flat fitted curve, though single readings scatter.

Chain of Luciferin 4-monooxygenase (Photinus pyralis) (P08659 whole entry, looked up): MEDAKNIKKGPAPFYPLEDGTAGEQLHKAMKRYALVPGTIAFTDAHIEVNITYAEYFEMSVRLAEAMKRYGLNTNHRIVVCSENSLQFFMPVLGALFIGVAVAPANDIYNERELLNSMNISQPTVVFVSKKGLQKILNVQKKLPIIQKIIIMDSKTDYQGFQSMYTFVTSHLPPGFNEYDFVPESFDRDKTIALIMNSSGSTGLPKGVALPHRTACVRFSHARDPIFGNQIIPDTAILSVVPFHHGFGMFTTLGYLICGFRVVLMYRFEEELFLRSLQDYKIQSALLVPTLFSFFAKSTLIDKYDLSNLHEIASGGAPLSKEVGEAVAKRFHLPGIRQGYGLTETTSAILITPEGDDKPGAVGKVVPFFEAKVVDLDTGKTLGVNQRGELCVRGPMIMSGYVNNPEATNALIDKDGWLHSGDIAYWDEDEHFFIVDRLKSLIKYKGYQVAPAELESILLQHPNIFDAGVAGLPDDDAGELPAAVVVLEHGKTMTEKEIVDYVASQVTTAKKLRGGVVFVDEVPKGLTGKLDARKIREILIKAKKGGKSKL

The assay concerns the target Luciferin 4-monooxygenase (Photinus pyralis) (UniProt P08659). Description: qHTS profiling assay for firefly luciferase inhibitor/activator using purifed enzyme and Km concentrations of substrates (counterscreen for miR-21 project). Also: nearly all actives have a fitted effect of over 55% in size.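 As to activity change, negative = inhibition: plate controls were vehicle for no effect and reference inhibitor for full effect.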 As to conditions: purified FLuc, luminescence inhibition; series mostly up to 57.5 µM; activity change, negative = inhibition: at the top concentration. The source says:
MLPCN Grant: 1 R21 NS059478-01 (miR-21 grant) Assay Provider: NCGC NCGC Assay Overview: Firefly (Photinus pyralis) luciferase is one of the most commonly used transcriptional reporters for a number of reasons. It is considered one of the more dynamically responsive reporters -that is, responsive to changes in reporter transcription - as it requires no post-translational modifications and is enzymatically active directly after protein synthesis (Wood, 1998). Additionally, the half-life of the luciferase protein is short relative to other reporter-gene products (Wood, 1995). Whereas reporters with long half-lives potentially allow for increased signal due to accumulation of reporter-gene product, once accumulated in the cell, dynamic changes in reporter-gene expression may be difficult to detect(Fan and Wood, 2007; Almond et al., 2004). It has been shown that wild-type P. pyralis luciferase has a half-life of approximately […] hours in mammalian cells (Thompson et al., 1991). Firefly luciferase reporter-gene assays are also generally considered one of the most sensitive assay types (Wood, 1995; Wood, 1998). Although light produced in a bioluminescence reaction is of lower intensity than that produced during fluorescence emission, this is offset by little to no background light inherent to luminescent assays. Thus the luciferase reporter can be expressed at much lower levels than fluorescent proteins while still providing robust signal. # However, it was initially observed, in 1991, by Thompson et al., that compounds that resemble the substrates of firefly luciferase (FLuc) can act as competitive inhibitors of the enzyme, and that these compounds, upon interaction with luciferase in the cell, can actually stabilize the protein and increase its half-life. Accumulated intracellular FLuc protein can be measured as an increase in luminescence signal, upon addition of detection reagents (which contain high concentrations of FLuc substrates) commonly used in high-throughput screening. In cell-based reporter gene assays that use FLuc as the reporter gene to quantitate the potential influence of a given compound against the target biology, this apparent increase in luminescence can mistakenly be interpreted as identification of a compound that is active against the target of interest. This is the case for the miR-21 FLuc reporter gene assay used to identify inhibitors of the miR-21 pathway (PubChem AID 2289) - compounds of interest will inhibit miR-21 biogenesis/expression or activity, and are identified by causing an increase in luminescence, due to increased FLuc translation. However, FLuc inhibitory compounds that stabilize the FLuc protein will give an identical read-out, making it difficult to distinguish compounds that are active against the target from those active against FLuc. Previous profiling work to determine the prevalence of compounds that affect FLuc enzymatic activity (PubChem AID 411) identified that ~3% of the MLSMR library (then at ~72K) inhibited FLuc. […] Since the MLSMR had grown to ~350K compounds, and since it was expected that a significant percentage of compounds found active in the miR-21 FLuc assay would be FLuc inhibitors, the library was screened for activity against FLuc using a biochemical assay of purified FLuc and KM concentrations of FLuc substrates (D-luciferin and ATP).
NCGC Assay Protocol Summary: Reagents: 50mM Tris acetate, pH 7.5; 10mM Mg acetate; 10uM D-luciferin (Sigma #L9504); 10uM ATP; 0.01% Tween-20; 0.05% BSA; 10nM P. pyralis luciferase (Sigma #L9506) Control compounds used were two known firefly luciferase inhibitors (compounds (2) and (5) in Auld et al., 2010), and DMSO. […]
A general note: Quantitative high-throughput screening tests each substance at several concentrations.
Consider `CCOc1ccc(NC(=O)c2cn(C3CCCCC3)c(=O)c3c2c2ccccc2n3C)cc1`, for which the “activity change, negative = inhibition” value was 0.366%.
Take `O=C(Cc1c[nH]c2ccccc12)N/N=C/c1cccc(F)c1`: the “activity change, negative = inhibition” value is -15.3%.
On to `O=C(CSc1nnc(CN2CCCC2)n1-c1ccc(F)cc1)c1ccc2c(c1)OCO2`, for which the “activity change, negative = inhibition” value is 2.79%.
Turning to `COc1ccc(-c2nnc(SCc3cccnc3)o2)cc1`, the Potency was 21.3 µM (active).
Regarding `COc1cccc(C(=O)N/N=C(\C)c2cccc(NC(=O)c3ccc(F)cc3)c2)c1OC`, the Potency was 13.5 µM (active).
As for `COc1ccc(Cl)cc1N(C)C(=O)c1cc2c(=O)oc3ccc(C)cc3c2s1`, the “activity change, negative = inhibition” value was 0.493%.
Still for that read-out and setting: then `O=S1(=O)C=C(SCCN2CCCC2)c2ccccc21`, with -2.28%; and `S=C(NNC(=S)NC1CC2CCC1C2)NC1CC2C=CC1C2` (configuration not stated), with -0.235%; and `COc1ccc(-c2noc(CCC(=O)N(C)c3ccccc3C)n2)cc1`, with -2%.
The same measure, in the same setting: for `CCOC(=O)N1CCN(C(=O)COC(=O)c2cccc(S(C)(=O)=O)c2)CC1` the value was -1.79%.
Consider `COc1ccc(NC(=O)C2CCC(CNS(=O)(=O)c3csc(C(N)=O)c3)CC2)cc1OC` (configuration not stated), for which the “activity change, negative = inhibition” value is -0.339%.
For `CCOC(=O)c1ccc(-c2ccc(C(=O)Nc3cccnc3)o2)cc1`, the Potency is 15.1 µM (active).
In the case of `O=C(NCc1ccccc1)c1ccc2c(c1)nc1n2CCCCC1`, the Potency is 19 µM (active).
`CC(=O)Cn1cnc2c(cnn2-c2ccccc2)c1=O`: the “activity change, negative = inhibition” value is -18.6%.
Consider `COCc1nc2ccccc2n1Cc1ccccc1Br`, for which the “activity change, negative = inhibition” value was 1.51%.
Consider `CS(=O)(=O)c1ccccc1C(=O)Nc1ccc2sccc2c1`, for which the “activity change, negative = inhibition” value was 1.48%.
On the same count and under the same terms, for `CC(=O)Nc1ccc(NC(=O)CSc2nnc3c4cc(Br)ccc4n(C)c3n2)cc1` the value was 0.306%; for `COC(=O)c1c(C)[nH]c(C(=O)NCCc2ccc(S(N)(=O)=O)cc2)c1C`, -1.64%.
Still for that read-out and setting: then `CN(C)CCCN(C(=O)c1ccc(S(=O)(=O)N2CCCCCC2)cc1)c1nc2cc3c(cc2s1)OCCO3`, with 4.03%; and `COc1ccccc1CNC(=O)COC(=O)CNS(=O)(=O)c1ccc(NC(C)=O)cc1`, with -0.864%; and `Cc1cccc(C(=O)Nc2ccc(S(=O)(=O)N3CCCCC3c3cccnc3)cc2)c1` (configuration not stated), with 3.83%.
The same measure, in the same setting: then `CC(=O)Oc1cccc(C(=O)Nc2ccccc2NC(=O)c2cccc(OC(C)=O)c2)c1`, with -0.563%.
`CC(C)Cc1cc(C(=O)Nc2cc(Br)ccc2O)no1`: the Potency was 12 µM (active).
Regarding `CN(Cc1nc(-c2cnccn2)no1)Cc1n[nH]c2c1CCCCC2`, the “activity change, negative = inhibition” value was 2.36%.
Turning to `Cc1ccc(O)c(NC(=O)c2cc(-c3ccco3)on2)c1`, the Potency is 6.01 µM (active).
As for `Cc1cccc(-n2ncc3c(N4CCc5ccccc54)ncnc32)c1`, the Potency is 0.536 µM (active).
Turning to `COc1c(C=O)c(CCN(C)C(=O)c2ccc(F)cc2)cc2c1OCO2`, the “activity change, negative = inhibition” value is 1.83%.
Take `Cc1cccc(C)c1NC(=O)CN1C(=O)C(C)Oc2ccccc21` (configuration not stated): the “activity change, negative = inhibition” value is 1.07%.
In the case of `COc1cccc(-c2nnc(SCC(=O)N3CCC(C)CC3)o2)c1`, the “activity change, negative = inhibition” value is 3.58%.
Same read-out and setting: then `COc1ccc2ccn(C)c2c1`, with -2.14%; and `CC(C)CNC(=S)Nc1ccc(F)cc1`, with 4.61%; and `Oc1ccc(-n2nnnc2SCc2c(F)cccc2Cl)cc1`, with -3.56%.
Regarding `Cc1cc(C)cc(NC(=O)CCCc2nc(-c3ccccc3Cl)no2)c1`, the “activity change, negative = inhibition” value was 5.49%.
Consider `Cc1cc(Cl)ccc1OCc1nc(-c2ccncc2)no1`, for which the Potency is 10.7 µM (active).
As to `Cc1ccc(CSc2nc(-c3ccccc3)c(C#N)c(=O)[nH]2)cc1`, the “activity change, negative = inhibition” value is -1.34%.
On the same count and under the same terms, for `CCn1c(SCC(=O)N/N=C/c2ccncc2)nc2ccccc21` the value was -2.42%; for `O.O.O.O=S(=O)([O-])OC[C@H]1O[C@@H](O[C@]2(COS(=O)(=O)[O-])O[C@H](OS(=O)(=O)[O-])[C@@H](OS(=O)(=O)[O-])[C@@H]2OS(=O)(=O)[O-])[C@H](OS(=O)(=O)[O-])[C@@H](OS(=O)(=O)[O-])[C@@H]1OS(=O)(=O)[O-].[Al]`, 3.26%; for `O=[N+]([O-])c1cc(-c2nc(-c3ccccc3)no2)ccc1NCc1ccco1`, -8.68%.
As for `CCOc1ccc(CC(=O)NCCc2csc3nc(-c4ccccc4F)nn23)cc1`, the “activity change, negative = inhibition” value is -11%.
As to `NS(=O)(=O)c1ccc2nc(NC(=O)CS(=O)(=O)c3ccc(F)cc3)sc2c1`, the “activity change, negative = inhibition” value is -8.95%.
In the case of `CCOC(=O)C1C(=O)C=C(c2ccc(OC)cc2)CC1c1ccco1` (configuration not stated), the Potency was 13.5 µM (active).
For the compound `CN(C)/C=C1\C=C(c2ccccc2)OC1=O`, the “activity change, negative = inhibition” value is -15%.
Consider `Cc1ccc(-c2noc(CC(c3ccccc3)c3ccccc3)n2)cc1`, for which the “activity change, negative = inhibition” value is 10.8%.
On the same count and under the same terms, for `COc1ccc(CCNc2nc(-c3ccc(Cl)cc3)cc(C(F)(F)F)n2)cc1OC` the value was 0.231%.
`COc1ccc(C(CC(=O)Nc2ccc(C)cc2)NC(=O)C(F)(F)F)cc1` (configuration not stated): the “activity change, negative = inhibition” value is -2.17%.
Same read-out and setting: then `COc1cccc(CNC(=O)C2CCN(S(=O)(=O)c3ccc4c(ccn4C)c3)CC2)c1`, with -8.5%.
In the case of `O=C(O)c1c(CNCc2cccc(F)c2)c2ccccc2n1Cc1ccccc1`, the “activity change, negative = inhibition” value is -11.7%.
The same measure, in the same setting: then `Cc1cc(C)cc(NC(=O)C2CCCN2S(=O)(=O)c2cccc3cccnc23)c1` (configuration not stated), with 3.8%.
Same read-out and setting: for `O=C(NCC#CCSc1nnc(-c2cccc3ccccc23)o1)c1cccs1` the value was 1.74%; for `Cc1ccc(S(=O)(=O)NCCSc2ccccc2)cc1[N+](=O)[O-]`, 6.22%.
Regarding `Cc1cc(S(=O)(=O)N2CCOCC2)ccc1OCC(=O)N1CCOCC1`, the “activity change, negative = inhibition” value was -0.856%.
Regarding `Cc1nn(-c2ccccc2)c(-n2cccc2)c1C(=O)O`, the “activity change, negative = inhibition” value was -0.636%.
